# From PubChem BioAssay (Tox21)
# Records with an inconclusive call do not appear. Where a call stands in place of a potency, no number is given. Active and inactive are the calls of the source. Calls come from the whole dose curve; as a rule, active = well fitted inhibition curve with a large enough effect in the repeat runs; inconclusive = weak or mixed curves, or effect the other way; inactive = no such curve, though single readings can be large or run the other way. Where a SMILES comes first, the peptide text is derived from it.
# Molecular target: Nuclear receptor subfamily 1 group I member 3 (Homo sapiens) (UniProt Q14994)
# Sequence (Q14994 whole entry, looked up): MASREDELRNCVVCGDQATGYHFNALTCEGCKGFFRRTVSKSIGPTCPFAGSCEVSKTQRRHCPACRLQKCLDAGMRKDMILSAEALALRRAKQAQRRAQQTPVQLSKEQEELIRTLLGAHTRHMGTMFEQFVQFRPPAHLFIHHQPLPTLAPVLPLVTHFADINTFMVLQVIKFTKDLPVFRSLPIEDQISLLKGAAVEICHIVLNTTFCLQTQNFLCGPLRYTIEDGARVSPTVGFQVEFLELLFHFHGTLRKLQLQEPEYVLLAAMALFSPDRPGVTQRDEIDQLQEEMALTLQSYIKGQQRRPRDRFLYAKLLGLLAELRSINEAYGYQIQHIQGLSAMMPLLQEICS
# Assay: qHTS assay to identify small molecule antagonists of the constitutive androstane receptor (CAR) signaling pathway (AID 1224838);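 note: HepG2 cells stably expressing hCAR with CYP2B6 luciferase reporter stimulated by CITCO; nearly all actives have a fitted effect of over 40% in size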
# Settings: HepG2-CYP2B6-hCAR luciferase, CITCO-stimulated, 24 h; series mostly up to 92.4 µM
# Description: U.S. Tox21 Program National Center for Advancing Translational Sciences [NCATS] NIH Chemical Genomics Center [NCGC] U.S. Environmental Protection Agency [EPA] National Institutes of Environmental Health Sciences [NIEHS] National Toxicology Program [NTP] U.S. Food and Drug Administration [FDA] Tox21 Assay Overview: The constitutive androstane receptor (CAR) is a nuclear receptor which regulates multiple drug metabolizing enzymes (DMEs) and transporters. Activating CAR will generally increase the transcription and subsequent translation of CYP2B6 and CYP3A4. These two DMEs represent about 50% of the drug metabolizing potential in the body. When CAR is deactivated, the metabolizing potential in the body will decrease, subsequently increasing the toxicity in the body or lowering the therapeutic potential of a pro-drug. Recently, there have also been studies performed indicating CARs role in energy metabolism and cancer therapy. Therefore, inhibiting CARs activity could have a potential effect on diabetes and cancer. Identifying environmental toxins and compounds which modulate CAR, through the use of the Tox21 10K compound collection, will be an important step in determining the toxicity and potential therapeutic effects these factors will have on the human body.
# Tox21 Assay Protocol Summary: A double-stable (hCAR and CYP2B6-2.2kb) transfected cell line, derived from human hepatoma (HepG2) cells, was utilized for the duration of the quantitative high-throughput screens. The HepG2-CYP2B6-hCAR cells suspended in DMEM culture medium supplemented with 10% FBS, 5 ug/mL blasticidin, 0.5 mg/mL geneticin, 100 U/mL penicillin and 100 ug/mL streptomycin were dispensed at 2500 cells/4 uL/well in 1536-well white solid bottom plates using a Multidrop Combi. After the assay plates were incubated at 37 C/5% CO2 for 4 hrs, 23 nL of compounds at 15 concentrations (from 5-48 columns) or positive control (from 1 to 4 columns) were transferred to the assay plates using a Pintool station. One uL of CITCO, was added using a Flying Reagent Dispenser to generate a final concentration of 50 nM CITCO inside each well. After a 24 hr incubation period at 37 C/5% CO2, four uL of ONE-Glo reagent was added into the assay plates using a Flying Reagent Dispenser. After a 30 min incubation period at room temperature, the luminescence intensity in the assay plates was measured using a ViewLux plate reader.
# Potency is the fitted concentration of half-maximal effect.
row,SMILES,Potency
1,NCc1ccc(S(N)(=O)=O)cc1,inactive
2,C=CCOC(=O)CCCCCC,inactive
3,CCC(C)OC(C)CC (stereo not given),inactive
4,CC(=O)C1C(=O)C=C(C)OC1=O (stereo not given),inactive
5,CC(=O)c1cc(C)oc1C,inactive
6,Cc1ncc([N+](=O)[O-])n1CC(C)O (stereo not given),inactive
7,CO/N=C(/C(=O)N[C@@H]1C(=O)N2C(C(=O)[O-])=C(C[n+]3ccn4ncccc43)CS[C@H]12)c1nsc(N)n1,inactive
8,COC(=O)CCCCC(=O)O,inactive
9,CCCCCCC1(C)CCC(=O)O1 (stereo not given),inactive
10,CC(=O)CC(=O)OC(C)(C)C,inactive
11,CC(C)c1ccc(C=O)cc1,inactive
12,O=C1OCCO1,inactive
13,Cc1cccc(Cl)c1,inactive
14,CC(C)(C)NC[C@H](O)COc1cccc2c1CCCC2=O,inactive
15,O=C(NCN1CCOCC1)c1cnccn1,inactive
16,CC1OCCC1=O (stereo not given),inactive
17,O=C(O)c1cc2ccccc2nc1C(=O)O,inactive
18,OC1(c2ccc(Cl)cc2)CCNCC1,inactive
19,CC1=C(C(=O)O)N2C(=O)[C@@H](NC(=O)[C@H](N)C3=CCC=CC3)[C@H]2SC1,inactive
20,CC(O)COC(C)(C)C (stereo not given),inactive

row,SMILES,Potency
1,Cc1c(N)cccc1Cl,inactive
2,C[C@]12CCC(=O)C=C1CC[C@H]1[C@@H]3CC[C@](O)(C(=O)CO)[C@@]3(C)C[C@H](O)[C@@]12F,inactive
3,OCC1(CO)COCOC1,inactive
4,C=C(C)[C@@H]1CC=C(C)CC1,inactive
5,Nc1nc(-c2ccccc2)c(Br)c(=O)[nH]1,inactive
6,O=C(CN1CCNCC1)NC1CCCCC1,inactive
7,O=C(CCCl)NCCc1ccccc1,inactive
8,CC(C)(CO)C(O)C(=O)NCCCO (stereo not given),inactive
9,Cc1ccc2c(c1)C(=O)c1ccccc1C2=O,inactive
10,O=C1CCC(=O)N1Cl,inactive
11,CCCCCCCCCCCCCBr,inactive
12,c1ccc(-c2nn[nH]n2)cc1,inactive
13,c1ccc(B(c2ccccc2)c2ccccc2)cc1,inactive
14,Cn1c(=O)c2[nH]c(Br)nc2n(C)c1=O,inactive
15,CC1CCc2c(N3CCC(O)CC3)c(F)cc3c(=O)c(C(=O)O)cn1c23 (stereo not given),23.7 µM (active)
16,O=C(Cn1ccnc1[N+](=O)[O-])NCc1ccccc1,inactive
17,CC(C)[C@H]1CC[C@H](C)C[C@@H]1O,inactive
18,CC(=O)N[C@@H](CO)C(=O)N[C@@H](CC(=O)O)C(=O)N[C@@H](CCCCN)C(=O)N1CCC[C@H]1C(=O)O (Ac-SDKP-OH),inactive
19,COc1c2occc2c(OC)c2c(=O)cc(C)oc12,inactive
20,COc1cc(/C=C/C(N)=O)cc(OC)c1OC,inactive
